# Columns and labels:
# Assay in all cases: DAPPL (digital affinity profiling via proximity ligation, sequencing); 10 mM Tris-HCl pH 7.5, 50 mM NaCl, 1 mM DTT, 4% glycerol, room temperature, 30 min; GST-TFs on glutathione beads, 16-mer random dsDNA library, 0.1% formaldehyde crosslink after washing; high values mean tight binding
# [1] = molecular target: T1, FLI1 (Homo sapiens, UniProt Q01543 1-452); conditions: protein: recombinant; tags: N-terminal GST; dsDNA, one strand shown
# T1 sequence: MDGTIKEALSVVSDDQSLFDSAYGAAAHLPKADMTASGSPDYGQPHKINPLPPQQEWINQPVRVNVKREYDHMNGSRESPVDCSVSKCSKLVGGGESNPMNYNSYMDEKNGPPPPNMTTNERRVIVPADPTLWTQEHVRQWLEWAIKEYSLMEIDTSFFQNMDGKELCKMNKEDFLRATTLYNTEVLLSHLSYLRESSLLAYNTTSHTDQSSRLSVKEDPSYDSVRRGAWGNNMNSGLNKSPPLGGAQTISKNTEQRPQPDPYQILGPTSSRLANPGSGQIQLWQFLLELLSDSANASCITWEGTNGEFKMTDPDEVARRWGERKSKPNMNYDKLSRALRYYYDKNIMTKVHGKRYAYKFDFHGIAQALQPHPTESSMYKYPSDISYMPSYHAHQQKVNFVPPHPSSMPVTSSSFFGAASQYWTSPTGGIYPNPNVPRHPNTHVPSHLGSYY
# How it was run: (§1)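 Pools were built from human transcription factors expressed in yeast as GST fusions, captured on glutathione beads and DNA-barcoded, along with a tag-only sample. Incubation with 200 nmole of a 16-mer random double-stranded DNA library lasted 30 min at room temperature in Tris/NaCl/DTT/glycerol buffer, and was followed by washing, 0.1% formaldehyde crosslinking, proximity ligation, PCR amplification and Illumina NextSeq500 sequencing. Binding signal is the quotient of each hexamer's read frequency for a factor and its frequency for the tag-only sample.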
# [2] = molecular target: T2, ELK1 (Homo sapiens, UniProt P19419 1-428); conditions: protein: recombinant; tags: N-terminal GST; dsDNA, one strand shown
# T2 sequence: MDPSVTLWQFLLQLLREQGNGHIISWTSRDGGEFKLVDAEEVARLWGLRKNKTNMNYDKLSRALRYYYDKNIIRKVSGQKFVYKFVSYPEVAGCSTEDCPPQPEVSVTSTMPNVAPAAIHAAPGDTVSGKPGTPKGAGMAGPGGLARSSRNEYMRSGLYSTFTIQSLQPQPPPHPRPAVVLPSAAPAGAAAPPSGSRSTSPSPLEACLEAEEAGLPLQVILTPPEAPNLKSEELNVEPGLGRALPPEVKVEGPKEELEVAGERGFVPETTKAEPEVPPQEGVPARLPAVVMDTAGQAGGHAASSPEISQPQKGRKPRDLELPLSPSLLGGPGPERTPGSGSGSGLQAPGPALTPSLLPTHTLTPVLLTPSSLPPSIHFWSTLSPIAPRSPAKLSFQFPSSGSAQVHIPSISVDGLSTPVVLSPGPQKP
# How it was run: as §1
# [3] = molecular target: T3, GABPA (Homo sapiens, UniProt Q06546 1-454); conditions: protein: recombinant; tags: N-terminal GST; dsDNA, one strand shown
# T3 sequence: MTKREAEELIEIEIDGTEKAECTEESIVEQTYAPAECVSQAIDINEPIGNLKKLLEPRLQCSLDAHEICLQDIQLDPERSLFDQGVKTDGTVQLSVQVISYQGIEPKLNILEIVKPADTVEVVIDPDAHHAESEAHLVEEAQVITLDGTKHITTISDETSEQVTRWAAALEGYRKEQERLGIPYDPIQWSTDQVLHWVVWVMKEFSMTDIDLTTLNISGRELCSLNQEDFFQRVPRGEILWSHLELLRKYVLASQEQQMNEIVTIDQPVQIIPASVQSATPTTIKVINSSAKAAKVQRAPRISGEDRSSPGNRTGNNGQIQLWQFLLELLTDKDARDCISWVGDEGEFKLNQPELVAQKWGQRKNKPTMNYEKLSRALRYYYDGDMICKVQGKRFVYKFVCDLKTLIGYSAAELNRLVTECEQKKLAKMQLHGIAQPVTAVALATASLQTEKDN
# How it was run: as §1
# [4] = molecular target: T4, ERG (Homo sapiens, UniProt P11308 1-479); conditions: protein: recombinant; tags: N-terminal GST; dsDNA, one strand shown
# T4 sequence: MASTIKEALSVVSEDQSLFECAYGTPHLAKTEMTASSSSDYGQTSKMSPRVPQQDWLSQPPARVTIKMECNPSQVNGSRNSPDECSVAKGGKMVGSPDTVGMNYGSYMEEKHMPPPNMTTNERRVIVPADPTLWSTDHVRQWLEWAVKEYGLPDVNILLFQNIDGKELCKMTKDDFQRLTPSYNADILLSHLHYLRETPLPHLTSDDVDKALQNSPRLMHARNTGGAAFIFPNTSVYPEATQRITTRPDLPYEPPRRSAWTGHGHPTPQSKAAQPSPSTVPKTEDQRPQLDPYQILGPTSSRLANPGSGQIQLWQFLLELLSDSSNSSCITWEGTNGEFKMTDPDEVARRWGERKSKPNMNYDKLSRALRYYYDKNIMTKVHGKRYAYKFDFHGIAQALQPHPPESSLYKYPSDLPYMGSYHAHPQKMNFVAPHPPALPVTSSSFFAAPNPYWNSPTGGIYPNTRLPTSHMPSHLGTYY
# How it was run: as §1
# [5] = molecular target: ELF1 (Homo sapiens, UniProt P32519 1-619); conditions: protein: recombinant; tags: N-terminal GST; dsDNA, one strand shown
# ELF1, sequence (P32519 whole entry): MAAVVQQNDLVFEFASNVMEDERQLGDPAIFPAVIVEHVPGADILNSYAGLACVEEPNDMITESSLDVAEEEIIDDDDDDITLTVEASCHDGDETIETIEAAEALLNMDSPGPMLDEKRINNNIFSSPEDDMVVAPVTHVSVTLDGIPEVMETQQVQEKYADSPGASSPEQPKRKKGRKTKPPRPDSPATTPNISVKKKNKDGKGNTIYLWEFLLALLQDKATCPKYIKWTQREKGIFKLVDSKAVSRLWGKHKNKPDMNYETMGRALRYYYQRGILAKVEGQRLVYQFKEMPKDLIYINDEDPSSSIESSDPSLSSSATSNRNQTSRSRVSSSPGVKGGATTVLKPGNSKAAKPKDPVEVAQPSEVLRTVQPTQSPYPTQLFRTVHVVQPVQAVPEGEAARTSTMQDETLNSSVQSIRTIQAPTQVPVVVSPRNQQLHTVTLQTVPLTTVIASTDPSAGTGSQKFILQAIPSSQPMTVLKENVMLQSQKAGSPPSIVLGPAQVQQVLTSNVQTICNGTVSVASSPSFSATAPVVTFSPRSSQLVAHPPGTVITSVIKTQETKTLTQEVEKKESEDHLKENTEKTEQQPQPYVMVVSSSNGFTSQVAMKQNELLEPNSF
# How it was run: as §1
# [6] = molecular target: T5, EHF (Homo sapiens, UniProt Q9NZC4 1-300); conditions: protein: recombinant; tags: N-terminal GST; dsDNA, one strand shown
# T5 sequence: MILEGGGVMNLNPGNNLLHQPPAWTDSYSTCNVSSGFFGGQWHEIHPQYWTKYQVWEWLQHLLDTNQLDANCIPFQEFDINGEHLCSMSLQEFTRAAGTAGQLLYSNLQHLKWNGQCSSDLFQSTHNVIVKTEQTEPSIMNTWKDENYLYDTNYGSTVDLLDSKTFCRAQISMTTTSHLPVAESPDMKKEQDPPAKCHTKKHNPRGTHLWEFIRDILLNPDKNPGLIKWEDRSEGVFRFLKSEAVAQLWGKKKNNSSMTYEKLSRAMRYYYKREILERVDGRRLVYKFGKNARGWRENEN
# How it was run: as §1
# [7] = molecular target: SPI1 (Homo sapiens, UniProt P17947 1-270); conditions: protein: recombinant; tags: N-terminal GST; dsDNA, one strand shown
# How it was run: as §1
# [8] = molecular target: SPIB (Homo sapiens, UniProt Q01892 1-262); conditions: protein: recombinant; tags: N-terminal GST; dsDNA, one strand shown
# SPIB, sequence (Q01892 whole entry): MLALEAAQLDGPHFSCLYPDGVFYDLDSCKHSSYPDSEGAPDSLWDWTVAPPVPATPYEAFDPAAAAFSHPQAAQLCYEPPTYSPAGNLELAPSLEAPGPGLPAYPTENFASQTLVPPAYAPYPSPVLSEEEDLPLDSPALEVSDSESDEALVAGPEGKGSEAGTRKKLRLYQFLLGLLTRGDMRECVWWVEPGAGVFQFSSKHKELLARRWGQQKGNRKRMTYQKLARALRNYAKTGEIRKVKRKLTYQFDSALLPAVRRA
# How it was run: as §1
# [9] = molecular target: T6, ELK3 (Homo sapiens, UniProt P41970 1-407); conditions: protein: recombinant; tags: N-terminal GST; dsDNA, one strand shown
# T6 sequence: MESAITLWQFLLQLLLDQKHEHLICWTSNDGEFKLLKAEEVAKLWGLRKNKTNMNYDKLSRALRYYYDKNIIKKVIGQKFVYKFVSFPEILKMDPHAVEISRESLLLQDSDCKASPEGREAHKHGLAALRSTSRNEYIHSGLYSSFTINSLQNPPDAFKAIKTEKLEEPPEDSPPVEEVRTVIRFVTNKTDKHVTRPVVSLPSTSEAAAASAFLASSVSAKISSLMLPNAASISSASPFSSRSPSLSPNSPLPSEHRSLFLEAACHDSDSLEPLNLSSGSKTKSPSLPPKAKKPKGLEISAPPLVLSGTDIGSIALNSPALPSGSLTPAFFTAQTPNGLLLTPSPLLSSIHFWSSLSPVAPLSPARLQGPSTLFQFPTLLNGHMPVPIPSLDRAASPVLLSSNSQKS
# How it was run: as §1
# [10] = molecular target: T7, FEV (Homo sapiens, UniProt Q99581 1-238); conditions: protein: recombinant; tags: N-terminal GST; dsDNA, one strand shown
# T7 sequence: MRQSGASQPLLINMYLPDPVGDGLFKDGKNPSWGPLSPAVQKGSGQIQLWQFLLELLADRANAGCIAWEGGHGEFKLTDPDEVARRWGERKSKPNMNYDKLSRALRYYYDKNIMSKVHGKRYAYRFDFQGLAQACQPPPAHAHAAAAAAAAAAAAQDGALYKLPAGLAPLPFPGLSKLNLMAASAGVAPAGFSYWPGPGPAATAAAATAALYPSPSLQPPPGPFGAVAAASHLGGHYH
# How it was run: as §1
# [11] = molecular target: ETV5 (Homo sapiens, UniProt P41161 1-510); conditions: protein: recombinant; tags: N-terminal GST; dsDNA, one strand shown
# ETV5, sequence (P41161 whole entry): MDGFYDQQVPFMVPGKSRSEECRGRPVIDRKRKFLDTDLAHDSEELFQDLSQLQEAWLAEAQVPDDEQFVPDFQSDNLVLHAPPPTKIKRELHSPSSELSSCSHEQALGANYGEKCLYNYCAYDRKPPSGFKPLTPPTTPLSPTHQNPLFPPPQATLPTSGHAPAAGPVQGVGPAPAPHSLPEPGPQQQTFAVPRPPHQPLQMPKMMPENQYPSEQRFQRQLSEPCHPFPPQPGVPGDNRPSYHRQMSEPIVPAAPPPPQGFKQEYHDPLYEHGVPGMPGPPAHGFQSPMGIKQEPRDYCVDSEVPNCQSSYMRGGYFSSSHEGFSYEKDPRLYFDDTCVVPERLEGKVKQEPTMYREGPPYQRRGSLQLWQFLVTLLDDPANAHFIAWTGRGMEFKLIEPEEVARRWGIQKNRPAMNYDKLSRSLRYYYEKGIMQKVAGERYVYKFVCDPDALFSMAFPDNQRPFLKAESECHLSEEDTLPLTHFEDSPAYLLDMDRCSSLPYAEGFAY
# How it was run: as §1
# [12] = molecular target: HSF1 (Homo sapiens, UniProt Q00613 1-529); conditions: protein: recombinant; tags: N-terminal GST; chain copies: 3; dsDNA, one strand shown
# HSF1, sequence (Q00613 whole entry): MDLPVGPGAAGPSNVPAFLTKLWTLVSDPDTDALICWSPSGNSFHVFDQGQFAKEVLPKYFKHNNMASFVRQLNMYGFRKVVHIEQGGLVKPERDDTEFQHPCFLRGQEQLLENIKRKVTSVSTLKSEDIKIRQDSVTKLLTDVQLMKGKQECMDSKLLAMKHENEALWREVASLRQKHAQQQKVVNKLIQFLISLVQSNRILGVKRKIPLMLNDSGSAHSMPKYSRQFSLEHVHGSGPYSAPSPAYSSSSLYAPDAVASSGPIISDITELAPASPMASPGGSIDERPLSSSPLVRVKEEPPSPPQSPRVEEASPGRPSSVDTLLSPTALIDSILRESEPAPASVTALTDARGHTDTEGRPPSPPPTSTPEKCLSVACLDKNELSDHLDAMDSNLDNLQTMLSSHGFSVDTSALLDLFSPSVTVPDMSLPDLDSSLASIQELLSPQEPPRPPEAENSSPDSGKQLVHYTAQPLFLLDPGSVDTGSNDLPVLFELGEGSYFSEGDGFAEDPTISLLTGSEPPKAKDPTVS
# How it was run: as §1
# [13] = molecular target: T8, SPIC (Homo sapiens, UniProt Q8N5J4 1-248); conditions: protein: recombinant; tags: N-terminal GST; dsDNA, one strand shown
# T8 sequence: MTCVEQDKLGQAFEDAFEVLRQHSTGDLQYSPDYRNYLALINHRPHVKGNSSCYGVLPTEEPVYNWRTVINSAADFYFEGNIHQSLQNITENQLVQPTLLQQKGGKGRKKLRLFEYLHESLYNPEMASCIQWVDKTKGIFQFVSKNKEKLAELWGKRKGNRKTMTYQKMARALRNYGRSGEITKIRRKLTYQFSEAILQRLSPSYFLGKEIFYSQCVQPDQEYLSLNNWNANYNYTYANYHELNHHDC
# How it was run: as §1
# [14] = molecular target: ELF4 (Homo sapiens, UniProt Q99607 1-663); conditions: protein: recombinant; tags: N-terminal GST; dsDNA, one strand shown
# ELF4, sequence (Q99607 whole entry): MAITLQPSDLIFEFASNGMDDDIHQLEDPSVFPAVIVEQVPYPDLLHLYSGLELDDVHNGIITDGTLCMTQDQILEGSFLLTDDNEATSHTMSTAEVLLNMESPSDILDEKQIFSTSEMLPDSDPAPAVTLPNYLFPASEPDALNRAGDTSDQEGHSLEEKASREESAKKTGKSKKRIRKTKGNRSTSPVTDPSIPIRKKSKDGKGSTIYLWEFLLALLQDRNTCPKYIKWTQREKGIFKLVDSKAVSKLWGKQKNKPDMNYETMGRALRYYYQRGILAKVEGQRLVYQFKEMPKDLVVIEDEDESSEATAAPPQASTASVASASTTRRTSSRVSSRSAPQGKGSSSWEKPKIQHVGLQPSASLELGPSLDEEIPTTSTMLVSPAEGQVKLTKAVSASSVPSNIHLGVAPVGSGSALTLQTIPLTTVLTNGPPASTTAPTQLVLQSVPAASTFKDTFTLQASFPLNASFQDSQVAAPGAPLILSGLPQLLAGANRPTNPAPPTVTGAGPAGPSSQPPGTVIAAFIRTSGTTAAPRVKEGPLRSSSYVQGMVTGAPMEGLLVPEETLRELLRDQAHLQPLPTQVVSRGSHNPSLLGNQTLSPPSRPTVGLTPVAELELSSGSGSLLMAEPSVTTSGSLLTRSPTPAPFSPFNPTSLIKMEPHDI
# How it was run: as §1
# [15] = molecular target: T9, ELK4 (Homo sapiens, UniProt P28324-2 1-405); conditions: protein: recombinant; tags: N-terminal GST; dsDNA, one strand shown
# T9 sequence: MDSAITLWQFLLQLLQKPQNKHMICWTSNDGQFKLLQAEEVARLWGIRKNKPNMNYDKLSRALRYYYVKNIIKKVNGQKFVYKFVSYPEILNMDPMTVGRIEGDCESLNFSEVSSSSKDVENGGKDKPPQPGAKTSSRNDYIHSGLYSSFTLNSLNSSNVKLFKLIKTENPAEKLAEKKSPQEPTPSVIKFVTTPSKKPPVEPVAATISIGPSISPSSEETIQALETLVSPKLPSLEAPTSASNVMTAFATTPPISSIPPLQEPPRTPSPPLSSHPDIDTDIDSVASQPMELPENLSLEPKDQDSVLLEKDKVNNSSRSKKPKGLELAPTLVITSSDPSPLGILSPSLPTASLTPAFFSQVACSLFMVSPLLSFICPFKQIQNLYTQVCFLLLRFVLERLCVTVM
# How it was run: as §1
# [16] = molecular target: T10, ETV2 (Homo sapiens, UniProt O00321 1-342); conditions: protein: recombinant; tags: N-terminal GST; dsDNA, one strand shown
# T10 sequence: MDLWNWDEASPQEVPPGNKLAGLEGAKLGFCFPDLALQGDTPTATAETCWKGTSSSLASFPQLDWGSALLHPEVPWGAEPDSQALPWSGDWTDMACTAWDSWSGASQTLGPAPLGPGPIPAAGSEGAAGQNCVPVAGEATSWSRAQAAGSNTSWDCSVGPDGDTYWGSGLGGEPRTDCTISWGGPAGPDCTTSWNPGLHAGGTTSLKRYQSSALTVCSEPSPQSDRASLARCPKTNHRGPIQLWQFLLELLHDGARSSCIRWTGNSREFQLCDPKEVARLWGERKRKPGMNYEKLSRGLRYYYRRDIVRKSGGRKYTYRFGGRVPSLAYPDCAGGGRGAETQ
# How it was run: as §1
# [17] = molecular target: T11, ELF3 (Homo sapiens, UniProt P78545 1-371); conditions: protein: recombinant; tags: N-terminal GST; dsDNA, one strand shown
# T11 sequence: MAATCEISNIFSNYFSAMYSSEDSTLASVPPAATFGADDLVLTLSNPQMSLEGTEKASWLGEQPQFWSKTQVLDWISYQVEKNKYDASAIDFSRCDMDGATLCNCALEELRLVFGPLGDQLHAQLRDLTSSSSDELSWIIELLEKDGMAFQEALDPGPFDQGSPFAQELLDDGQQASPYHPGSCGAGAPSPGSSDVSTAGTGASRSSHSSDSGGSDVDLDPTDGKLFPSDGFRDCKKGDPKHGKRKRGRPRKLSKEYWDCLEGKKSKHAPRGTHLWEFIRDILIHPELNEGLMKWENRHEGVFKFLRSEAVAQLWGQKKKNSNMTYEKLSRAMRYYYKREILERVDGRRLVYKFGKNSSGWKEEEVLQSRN
# How it was run: as §1
# [18] = molecular target: CRX (Homo sapiens, UniProt O43186 1-299); conditions: protein: recombinant; tags: N-terminal GST; dsDNA, one strand shown
# CRX, sequence (O43186 whole entry): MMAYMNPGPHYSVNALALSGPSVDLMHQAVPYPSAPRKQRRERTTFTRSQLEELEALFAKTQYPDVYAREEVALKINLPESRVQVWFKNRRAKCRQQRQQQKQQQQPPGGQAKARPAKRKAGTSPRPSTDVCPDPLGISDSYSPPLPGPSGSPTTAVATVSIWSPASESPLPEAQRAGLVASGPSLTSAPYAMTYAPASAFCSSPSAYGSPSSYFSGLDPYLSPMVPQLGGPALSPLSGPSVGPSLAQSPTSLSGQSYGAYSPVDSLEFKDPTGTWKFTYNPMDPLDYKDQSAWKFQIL
# How it was run: as §1
# [19] = molecular target: ETV1 (Homo sapiens, UniProt P50549 1-477); conditions: protein: recombinant; tags: N-terminal GST; dsDNA, one strand shown
# ETV1, sequence (P50549 whole entry): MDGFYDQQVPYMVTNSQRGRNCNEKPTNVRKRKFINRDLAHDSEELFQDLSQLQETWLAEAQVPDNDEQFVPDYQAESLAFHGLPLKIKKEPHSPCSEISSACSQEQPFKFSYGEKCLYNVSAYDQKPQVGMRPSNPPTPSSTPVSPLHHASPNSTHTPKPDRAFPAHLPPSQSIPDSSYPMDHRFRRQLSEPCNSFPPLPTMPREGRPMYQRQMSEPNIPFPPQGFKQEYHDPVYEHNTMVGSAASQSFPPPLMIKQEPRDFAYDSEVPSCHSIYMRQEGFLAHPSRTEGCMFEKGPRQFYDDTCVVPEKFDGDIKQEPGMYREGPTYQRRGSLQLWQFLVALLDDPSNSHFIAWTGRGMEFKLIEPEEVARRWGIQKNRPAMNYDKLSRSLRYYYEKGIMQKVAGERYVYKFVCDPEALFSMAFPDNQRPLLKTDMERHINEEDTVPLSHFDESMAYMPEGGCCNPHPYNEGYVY
# How it was run: as §1
sequence,measurement,setting,value
TACACA,binding signal,[1],"1.21 fold enrichment (6-mer frequency, TF over GST control)"
same,binding signal,[2],"1.14 fold enrichment (6-mer frequency, TF over GST control)"
same,binding signal,[3],"1.15 fold enrichment (6-mer frequency, TF over GST control)"
same,binding signal,[4],"1.26 fold enrichment (6-mer frequency, TF over GST control)"
same,binding signal,[5],"1.21 fold enrichment (6-mer frequency, TF over GST control)"
same,binding signal,[6],"1.25 fold enrichment (6-mer frequency, TF over GST control)"
same,binding signal,[7],"1.11 fold enrichment (6-mer frequency, TF over GST control)"
same,binding signal,[8],"1.23 fold enrichment (6-mer frequency, TF over GST control)"
same,binding signal,[9],"1.18 fold enrichment (6-mer frequency, TF over GST control)"
same,binding signal,[10],"1.21 fold enrichment (6-mer frequency, TF over GST control)"
same,binding signal,[11],"1.2 fold enrichment (6-mer frequency, TF over GST control)"
same,binding signal,[12],"1.05 fold enrichment (6-mer frequency, TF over GST control)"
same,binding signal,[13],"1.35 fold enrichment (6-mer frequency, TF over GST control)"
same,binding signal,[14],"1.2 fold enrichment (6-mer frequency, TF over GST control)"
same,binding signal,[15],"1.26 fold enrichment (6-mer frequency, TF over GST control)"
same,binding signal,[16],"1.12 fold enrichment (6-mer frequency, TF over GST control)"
same,binding signal,[17],"1.22 fold enrichment (6-mer frequency, TF over GST control)"
same,binding signal,[18],"1.09 fold enrichment (6-mer frequency, TF over GST control)"
same,binding signal,[19],"1.2 fold enrichment (6-mer frequency, TF over GST control)"
